Activity calls are given as the source filed them.
Columns and labels:
[1] = test system: Human papillomavirus type 1a protein E7 (residues 44-93); experiment: HPV1a E7 fragment binders on microarrays, primary screen, biochemical, small-molecule microarray, residues 44-93, 635 nm fluorescence (AID 1108); conditions: small-molecule microarray binding, fluorescence 635 nm; higher = more signal;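 note: E7 fragment applied at 1 µg/mL in TBST for 1 h at 4 C; score combines spot fluorescence with its signal to noise ratio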
[2] = modulators of HCV replicon luciferase signal, primary screen, HCV replication inhibitor project, Huh7 cells, luciferase reporter (AID 1109); conditions: 48 h, higher = more signal;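 note: huh7 hepatoma cells harbouring a luciferase neomycin HCV replicon reporter; luciferase luminescence as measure of HCV replicon replication; test concentration not given here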
[3] = target: Left-right determination factor 2 (Homo sapiens) (UniProt O00292); experiment: LEFTY2 binders on small-molecule microarrays, primary screen, biochemical, small-molecule microarray, 635 nm fluorescence scan (AID 1110); conditions: LEFTY2 binding, higher = more signal
Sequence of Left-right determination factor 2 (Homo sapiens) (O00292 whole entry, looked up): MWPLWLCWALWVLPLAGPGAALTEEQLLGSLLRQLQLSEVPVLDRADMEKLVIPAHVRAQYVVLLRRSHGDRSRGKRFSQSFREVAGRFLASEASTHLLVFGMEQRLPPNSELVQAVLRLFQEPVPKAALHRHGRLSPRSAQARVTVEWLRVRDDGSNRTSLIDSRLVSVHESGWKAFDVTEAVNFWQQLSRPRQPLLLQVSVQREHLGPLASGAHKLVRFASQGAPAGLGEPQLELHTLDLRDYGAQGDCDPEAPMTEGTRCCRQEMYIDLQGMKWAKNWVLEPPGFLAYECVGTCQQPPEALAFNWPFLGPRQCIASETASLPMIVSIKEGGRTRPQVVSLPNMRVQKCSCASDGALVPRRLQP

[4] = target: Calmodulin-1 (Homo sapiens) (UniProt P0DP23); experiment: CALM1 binders on microarrays, EGTA buffer, profiling panel, biochemical, small-molecule microarray, Cy5-labelled CALM1 (AID 1111); conditions: Cy5-CALM1 binding fluorescence, higher = more signal;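 note: labelled calmodulin applied in Tris saline Tween buffer holding calcium plus EGTA and DTT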
[5] = target: Calmodulin-1 (Homo sapiens) (UniProt P0DP23); experiment: calcium-bound CALM1 binders on microarrays, profiling panel, artefact control for SMM control-protein annotation, biochemical, small-molecule microarray, Cy5-labelled CALM1, plus calcium (AID 1112); conditions: Cy5-CALM1 binding fluorescence, higher = more signal;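 note: score merges spot fluorescence with signal to noise from triplicate slides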
[6] = small-molecule microarray binders of probe aWnt5a, primary screen, biochemical, biotinylated probe, 635/667 nm fluorescence (AID 1113); conditions: higher = more signal;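 note: score merges 667 nm fluorescence intensity with signal-to-noise per printed feature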
[7] = small-molecule microarray binders of probe aShh, primary screen, biochemical, biotinylated probe, 635/667 nm fluorescence (AID 1114); conditions: higher = more signal;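 note: probe is biotin-labelled aShh protein from a stem cell growth factor screen; measures binding of labelled protein to compounds printed on the slide; score merges feature fluorescence at 667 nm with signal-to-noise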
[8] = small-molecule microarray binders of probe aNog, primary screen, biochemical, biotinylated probe, 635/667 nm fluorescence (AID 1115); conditions: higher = more signal;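 note: probe is biotinylated aNog protein used at 0.15 µg/mL for 1 h at 4 C; z-score combines 667 nm fluorescence of each spot with its signal to noise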
[9] = target: Torsin-1A-interacting protein 1 (Homo sapiens) (UniProt Q5JTV8); experiment: LAP1 binders from COS7 cell lysate, primary screen, small-molecule microarray, 635/667 nm fluorescence (AID 1116); conditions: COS7-hLAP1 lysate binding, 635 nm fluorescence, higher = more signal
Sequence of Torsin-1A-interacting protein 1 (Homo sapiens) (Q5JTV8 whole entry, looked up): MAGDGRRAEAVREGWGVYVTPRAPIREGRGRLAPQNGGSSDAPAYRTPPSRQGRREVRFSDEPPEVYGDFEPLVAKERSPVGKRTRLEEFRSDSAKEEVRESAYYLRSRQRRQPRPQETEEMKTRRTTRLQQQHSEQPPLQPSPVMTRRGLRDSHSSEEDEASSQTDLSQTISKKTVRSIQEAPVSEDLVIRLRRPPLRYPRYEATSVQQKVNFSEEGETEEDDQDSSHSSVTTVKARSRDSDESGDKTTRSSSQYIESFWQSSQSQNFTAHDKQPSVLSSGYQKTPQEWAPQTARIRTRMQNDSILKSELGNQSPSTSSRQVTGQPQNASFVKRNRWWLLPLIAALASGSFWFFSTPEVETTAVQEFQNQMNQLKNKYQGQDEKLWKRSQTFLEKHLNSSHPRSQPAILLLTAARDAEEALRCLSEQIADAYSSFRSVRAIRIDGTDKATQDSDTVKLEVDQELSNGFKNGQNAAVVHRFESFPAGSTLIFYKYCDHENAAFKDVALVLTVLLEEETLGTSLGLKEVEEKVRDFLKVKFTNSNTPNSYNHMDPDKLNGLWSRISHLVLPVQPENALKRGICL

[10] = target: Alpha-bungarotoxin (Bungarus multicinctus) (UniProt P60615); experiment: alpha-bungarotoxin binders on microarray, profiling panel, artefact control for SMM control protein annotation, biochemical, small-molecule microarray, Alexa647 label, 635/667 nm fluorescence (AID 1117); conditions: alpha-BTX-A647 binding fluorescence, higher = more signal
Sequence of Alpha-bungarotoxin (Bungarus multicinctus) (P60615 whole entry, looked up): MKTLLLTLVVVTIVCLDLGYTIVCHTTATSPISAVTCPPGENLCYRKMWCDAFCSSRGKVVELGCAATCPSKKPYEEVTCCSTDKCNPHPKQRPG

Albumin (Bos taurus) = Albumin (Bos taurus) (UniProt P02769); experiment: bovine serum albumin binders on microarray, profiling panel, artefact control for SMM control protein annotation, biochemical, small-molecule microarray, Alexa647 label, 635/667 nm fluorescence (AID 1118); conditions: BSA-A647 binding, fluorescence 635 nm, higher = more signal;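 note: score merges 667 nm emission intensity and signal-to-noise per printed compound spot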
Sequence of Albumin (Bos taurus) (P02769 whole entry, looked up): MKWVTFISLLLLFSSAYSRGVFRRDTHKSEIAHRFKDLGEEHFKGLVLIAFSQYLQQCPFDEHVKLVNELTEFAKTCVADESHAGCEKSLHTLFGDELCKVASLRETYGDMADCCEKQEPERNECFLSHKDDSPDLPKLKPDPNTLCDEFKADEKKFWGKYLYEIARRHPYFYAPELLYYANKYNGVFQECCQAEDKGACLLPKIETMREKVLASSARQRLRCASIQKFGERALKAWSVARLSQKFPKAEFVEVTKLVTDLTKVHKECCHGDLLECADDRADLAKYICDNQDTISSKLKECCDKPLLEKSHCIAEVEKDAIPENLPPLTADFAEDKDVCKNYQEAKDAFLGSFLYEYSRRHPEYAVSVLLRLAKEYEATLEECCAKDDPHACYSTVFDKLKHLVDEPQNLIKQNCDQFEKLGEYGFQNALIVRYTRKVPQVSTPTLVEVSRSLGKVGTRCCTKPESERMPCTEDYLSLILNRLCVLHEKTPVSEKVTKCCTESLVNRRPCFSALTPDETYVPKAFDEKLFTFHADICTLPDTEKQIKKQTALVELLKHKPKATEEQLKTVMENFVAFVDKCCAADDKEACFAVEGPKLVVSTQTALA

[11] = small-molecule microarray binders of probe aXIP, primary screen, biochemical, NeuroSMM set, 635/667 nm fluorescence (AID 1119); conditions: higher = more signal, called active from +8 up or from −8 down;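 note: probe is the protein aXip251-270 applied at 1 µg/mL to compound-printed slides; binding of probe to printed compounds measured as 667 nm fluorescence plus signal to noise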
[12] = small-molecule binders of probe aNOTCH3, primary screen, biochemical, small-molecule microarray, 635/667 nm fluorescence (AID 1120); conditions: higher = more signal;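 note: probe is a biotin-tagged antibody raised against NOTCH3 rather than NOTCH3 protein; score merges spot fluorescence near 667 nm with spot signal to noise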
[13] = small-molecule binders of probe aNOTCH2, primary screen, biochemical, small-molecule microarray, 635/667 nm fluorescence (AID 1121); conditions: higher = more signal;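 note: score merges feature fluorescence read at 667 nm with its signal to noise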
[14] = target: Carbonic anhydrase 2 (Homo sapiens) (UniProt P00918); experiment: CAII small-molecule binders, profiling panel, biochemical, small-molecule microarray, Alexa647-labelled CAII (AID 1122); conditions: CAII-A647 binding fluorescence, higher = more signal
[15] = COS7 lysate on small-molecule microarray, probe aHis, 635 nm (AID 1123); conditions: COS7 cell lysate, fluorescence, higher = more signal;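 note: z-score combines 667nm fluorescence intensity with signal-to-noise per printed compound spot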
[16] = compound binding in COS7 lysate, probe aLAP1, primary screen, cell lysate, small-molecule microarray (AID 1124); conditions: probe aLAP1, fluorescence, higher = more signal;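 note: lysate comes from COS7 cells expressing LAP1 and is applied at 0.3 µg/mL; score merges spot fluorescence near 667 nm with signal-to-noise over triplicate slides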
Sam68 (KHDRBS1) = experiment: Sam68 small-molecule binders, primary screen, biochemical, small-molecule microarray, 635 nm fluorescence (AID 1125); conditions: small-molecule microarray binding, higher = more signal;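 note: score merges 667 nm channel intensity with signal to noise over triplicate slides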
[17] = test system: Chordin-like protein 2 (CHRDL2); experiment: CHRDL2 small-molecule binders, primary screen, biochemical, small-molecule microarray, 635 nm fluorescence (AID 1126); conditions: small-molecule microarray binding, fluorescence 635 nm; higher = more signal;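 note: printed compound slides probed with Chrdl2 protein at 4 µg/mL for 1 h at 4 C; score merges 667 nm emission intensity with signal to noise over three replicate slides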
[18] = target: Concanavalin-A (Canavalia ensiformis) (UniProt P02866); experiment: ConA small-molecule binders, primary screen, artefact control for SMM control protein annotation, biochemical, small-molecule microarray, Alexa647 label, 635 nm (AID 1127); conditions: ConA-A647 binding fluorescence, higher = more signal;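 note: z combines 667 nm emission intensity with signal-to-noise across three replicate slides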
Sequence of Concanavalin-A (Canavalia ensiformis) (P02866 whole entry, looked up): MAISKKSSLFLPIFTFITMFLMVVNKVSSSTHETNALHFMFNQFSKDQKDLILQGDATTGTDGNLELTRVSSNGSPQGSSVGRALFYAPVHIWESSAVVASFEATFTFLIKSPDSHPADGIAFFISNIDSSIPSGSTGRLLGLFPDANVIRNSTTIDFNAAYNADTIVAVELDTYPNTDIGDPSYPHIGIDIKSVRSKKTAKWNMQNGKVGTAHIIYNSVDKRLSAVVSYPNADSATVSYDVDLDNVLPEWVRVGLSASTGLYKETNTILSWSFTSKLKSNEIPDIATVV

SMILES | composite z-score [1] | z-score [2] | composite z-score [3] | composite z-score [4] | composite z-score [5] | composite z-score [6] | composite z-score [7] | composite z-score [8] | composite z-score [9] | composite z-score [10] | composite z-score (Albumin (Bos taurus)) | composite Z-score [11] | composite z-score [12] | composite z-score [13] | composite z-score [14] | composite z-score [15] | composite z-score [16] | composite z-score (Sam68 (KHDRBS1)) | composite z-score [17] | composite z-score [18]
CN(C)CCCN1C(=O)[C@@]2(c3ccc([N+](=O)[O-])cc3)CC(=O)N(C3CCCCC3)[C@@H]2c2ccc(CO)cc21 | -0.274 | -0.493 | 0.0478 | -0.126 | -0.361 | -0.104 | -0.304 | -0.118 | -1.4 | 0.25 | -0.4 | 0.0831 (inactive) | -0.0665 | -0.0455 | -0.622 | -0.317 | -0.233 | -0.395 | -0.137 | 0.209
O=C(NCC(F)(F)F)[C@@H]1c2ccccc2C(=O)N(Cc2ccccc2)[C@H]1c1ccc(CO)cc1 | 0.337 | -0.32 | -1.78 | -0.189 | 0.621 | -0.158 | -0.0849 | 0.0056 | -0.236 | -0.846 | -1.27 | 0.111 (inactive) | -0.354 | -0.0586 | 0.723 | 1.08 | 0.345 | -0.141 | -1.57 | -0.331
C=CC[C@@]1(C(=O)OC)N=C(c2ccc(OCCCO)cc2)O[C@@H]1c1ccccc1CN=[N+]=[N-] | 1.14 | -2.02 | -0.0045 | -0.517 | -0.896 | -0.144 | -0.0553 | -0.24 | 0.798 | 0.389 | -0.13 | -0.169 (inactive) | 0.0419 | -0.102 | 0.586 | 1.48 | -0.11 | 0.38 | 0.373 | 0.518
CCCNC(=O)[C@@]1(C)c2ccccc2C(=O)N(Cc2cc(C(F)(F)F)cc(C(F)(F)F)c2)[C@H]1c1ccc(CO)cc1 | 1.23 | -1.16 | -0.657 | 0.0189 | 0.168 | 0.0377 | -0.297 | -0.158 | 1.61 | 0.919 | -0.549 | 0.147 (inactive) | -0.198 | -0.114 | 0.671 | 1.68 | 0.458 | 0.356 | -1.08 | -0.082
C=CCC(OC(C)=O)[C@@H]1[C@@H](N(Cc2cc3ccccc3o2)C(=O)c2cccc3ccccc23)c2cc(OCCCO)ccc2N1C(=O)Cc1ccc(OC)cc1 (stereo not given in full) | -0.0348 | -0.431 | 0.443 | -0.158 | 0.344 | -0.0816 | -0.0146 | 0.328 | 0.153 | 0.608 | -0.131 | 0.495 (inactive) | 0.0602 | -0.0937 | 0.327 | 0.497 | -0.0685 | -0.0427 | 0.364 | -0.162
O=C1OCC=C[C@H]2OC34C=CCN(CCN5CCOCC5)C(=O)[C@H]3N(CCCCCCO)C(=O)[C@@H]4[C@@H]12 (stereo not given in full) | -0.139 | -0.413 | -0.207 | -0.238 | -0.695 | -0.176 | -0.0904 | 0.0395 | 1.37 | 0.0977 | 0.509 | -1.05 (inactive) | 0.0208 | -0.104 | 0.688 | 3.1 | 0.55 | 0.274 | 0.158 | 0.0683
[N-]=[N+]=NCc1ccccc1[C@@H]1OC(c2ccc(OCCCO)cc2)=N[C@]1(Cc1ccccc1N=[N+]=[N-])C(N)=O | 1.43 | -0.613 | -0.0808 | 2.02 | 1.11 | -0.0478 | 0.593 | 1.49 | 0.804 | 2.66 | 0.825 | 0.0773 (inactive) | 0.473 | 0.299 | 0.715 | 2.8 | 0.202 | 1.3 | -0.124 | 1.12
COc1ccc([Si](C)(C)[C@H]2[C@H](CC(=O)N3CCC[C@H]3CO)O[C@@]3(C(=O)N(c4ccccc4)c4ccccc43)[C@@H]2C)cc1 | -0.542 | -1.12 | 0.301 | -0.363 | -0.366 | -0.156 | -0.13 | -0.1 | 0.429 | 0.0488 | 0.723 | -0.352 (inactive) | -0.191 | -0.185 | 0.655 | -0.0779 | 0.0352 | -0.126 | 0.515 | 0.493
C=CCN1C(=O)[C@]2(COC(c3ccc(OCCCO)cc3)=N2)Cc2ccccc21 | 1.17 | -0.347 | -0.352 | -0.0567 | 0.0613 | 0.227 | 0.0253 | 0.795 | 2.59 | 1.48 | 0.284 | -0.586 (inactive) | -0.0362 | -0.0583 | 0.627 | 2.78 | 1.11 | 0.487 | 0.0453 | 0.953
CC(C)(C)OC(=O)CC[C@@]1(C(N)=O)N=C(c2ccc(OCCCO)cc2)O[C@@H]1c1ccccc1N=[N+]=[N-] | 1.2 | 3.02 | -0.038 | 1.03 | 0.774 | -0.0125 | 0.0796 | -0.504 | 1.12 | 1.22 | 0.501 | 0.005 (inactive) | 0.191 | -0.0241 | 0.616 | 2.08 | -0.293 | 1.07 | -0.409 | 1.13
CC(C)(C)OC(=O)CC[C@@]1(C(=O)N2CCOCC2)N=C(c2ccc(OCCCO)cc2)O[C@@H]1c1ccccc1N=[N+]=[N-] | 1.48 | 0.623 | 0.395 | 1.56 | 0.642 | 0.115 | 0.558 | 0.45 | 1.6 | 2.41 | 0.899 | 0.817 (inactive) | 0.336 | -0.0463 | 0.74 | 3.35 | 1.51 | 1.3 | -0.16 | 1.14
Cc1cc(C)c(C(O)C2C=CC3C(=O)NC(=O)C3N2Nc2ccccn2)c(C)c1 (stereo not given) | 1.22 | 0.544 | -0.318 | 0.62 | 0.153 | -0.0596 | 0.0469 | 1.63 | 0.849 | 0.0525 | 0.63 | -0.0521 (inactive) | 0.148 | 0.139 | 0.422 | 1.09 | 0.751 | 0.785 | -0.907 | 0.049
CO[C@H]1O[C@H](CO)[C@@H](OC(=O)Nc2ccc3c(c2)OCO3)[C@H](OC(=O)Nc2ccc3c(c2)OCO3)[C@H]1OC(=O)Nc1ccc2c(c1)OCO2 | 1.45 | -0.36 | 0.265 | 1.52 | -0.623 | 0.0037 | 0.503 | 0.961 | 1.21 | 0.477 | 0.733 | 0.204 (inactive) | 0.307 | -0.0483 | 0.7 | 2.73 | 0.804 | 1.29 | 0.138 | 1.07
O=C(NCc1ccccc1)[C@@H]1c2ccccc2C(=O)N(Cc2cc(F)cc(C(F)(F)F)c2)[C@H]1c1ccc(CO)cc1 | 1.44 | -0.132 | -0.244 | -0.174 | -0.707 | -0.096 | 0.163 | -0.339 | 1.15 | 0.258 | 0.491 | 0.318 (inactive) | -0.0477 | -0.124 | 0.589 | 1.67 | 0.662 | 1.27 | 0.161 | 0.769
CCN(CC)c1ccc(N2CC=CC34O[C@@H]5C=CCOC(=O)[C@@H]5[C@H]3C(=O)N(CCCCCO)[C@@H]4C2=O)cc1 (stereo not given in full) | 0.221 | -0.323 | -0.938 | -0.385 | -0.0559 | 0.195 | 0.147 | 0.277 | 0.975 | -1.28 | 0.347 | 1.21 (inactive) | -0.193 | -0.146 | 0.861 | 1.17 | 1.04 | -0.0514 | -1 | -1.47

From PubChem BioAssay
